# Screening data as filed in PubChem.
# Hits are enriched below; roughly 19% of the tested compounds scored in any of these assays.
# DT40 TDP1 CPT: qHTS for Inhibitors of human tyrosyl-DNA phosphodiesterase 1 (TDP1): qHTS in cells in presence of CPT | 420,000 compounds, 12% hits | chicken DT40 Tdp1-/-;hTDP1 cells + 20 nM CPT, ATP luminescence, 48 h | Potency, µM (top dose mostly 46.2 µM), hits mostly inhibitors | AID 686979, 2013; further: nearly all actives have a fitted effect of over 55% in size
#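 Chicken DT40 Tdp1-/- cells complemented with human TDP1, 400 cells/well, exposed to compounds plus 20 nM camptothecin for at least 48 h at 37 C; viability read as ATP content by CellTiter-Glo luminescence.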
# DT40 TDP1 no CPT: qHTS for Inhibitors of human tyrosyl-DNA phosphodiesterase 1 (TDP1): qHTS in cells in absence of CPT. 420,000 compounds, 15% hits. AID 686978, 2013. DT40 Tdp1-/- hTDP1 cells, no CPT, ATP luminescence, 48 h. Potency, µM (series often up to 46.2 µM), most hits filed as inhibitors; further: nearly all actives have a fitted effect of over 55% in size
#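 No-CPT arm: Tdp1-/-;hTDP1 DT40 cells (400/well) plus compounds, incubated ≥48 hr at 37 °C. Readout CellTiter-Glo luminescence.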
# HT1080-NT tox: qHTS for induction of synthetic lethality in tumor cells producing 2HG: qHTS for the HT-1080-NT fibrosarcoma cell line. HT-1080-NT fibrosarcoma viability, CellTiter-Glo ATP luminescence, 48 h. Potency, µM (highest dose often 46.1 µM), usual class: cytotoxic. 360,000 compounds, 1.6% hits. AID 686970, 2013;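 further: NT is the 2HG producing partner of a matched IDH1 knockdown line; nearly all actives have a fitted effect of over 55% in size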
#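 Viability by CellTiter-Glo luminescence after 48 h compound exposure at 37C of HT-1080-NT cells (750/well, RPMI, 5% FBS). % activity scaled between DMSO wells and medium-only wells, then curve-fitted and categorized by curve class.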
# HT1080 IDH1KD tx: qHTS for induction of synthetic lethality in tumor cells producing 2HG: qHTS for the HT-1080-IDH1KD cell line | HT-1080 IDH1 knockdown viability, ATP luminescence, 48 h | Potency, µM (highest dose often 46.1 µM), hits mostly cytotoxic | 360,000 compounds, 2% hits
#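 Assay cells: HT-1080 with IDH1 knockdown, 750 per well, RPMI/5% FBS. Exposure: 48 h at 37 °C following 2 h pre-incubation. Read: CellTiter-Glo luminescence; fitted concentration-response, curve class assigned.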
# KB-3-1 tox: qHTS assay for MDR1-selective chemotherapeutics: Primary screen using the parental adenocarcinoma cell KB-3-1. KB-3-1 viability, CellTiter-Glo ATP luminescence, 72 h. Potency, µM (top dose mostly 46.1 µM), actives largely listed as cytotoxic. 400,000 compounds, 1.4% hits. AID 1347075, 2019; further: nearly all actives have a fitted effect of over 60% in size
#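 KB-3-1 cells, DMEM (no phenol red) + 10% FBS; compound by pin transfer, 72 h, 37 °C. Readout: CellTiter-Glo luminescence after 10 min. Data normalized, curve-fitted.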
# KB-V1 cytotox: qHTS assay for MDR1-selective chemotherapeutics: Primary screen using the drug-selected MDR subline cells KB-V1. KB-V1 MDR cells viability, CellTiter-Glo, 72 h. Potency, µM (titrated, usually from 46.1 µM), hits mostly cytotoxic. 400,000 compounds, 3.4% hits. AID 1347076, 2019; further: nearly all actives have a fitted effect of over 60% in size
#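 Cells of the MDR subline KB-V1 are plated, dosed with compound at multiple concentrations, and incubated 72 h at 37 degrees C; CellTiter-Glo is then added and luminescence read after 10 min.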
# A number is an active result; - = inactive; ? = inconclusive; . = not tested or not shown; ! = not active in a repeat. The call rests on the fitted dose curve; in most records, active means well fitted curve in the direction sought with a large enough effect; inconclusive means small, poorly fitted or top-dose-only effect, or another doubt; inactive means no such curve, though single readings can be large; an effect the other way counts as inactive or inconclusive.
SMILES,DT40 TDP1 CPT,DT40 TDP1 no CPT,HT1080-NT tox,HT1080 IDH1KD tx,KB-3-1 tox,KB-V1 cytotox
O=C(NC(=S)Nc1ccc(CN2CCOCC2)cc1)c1ccc([N+](=O)[O-])cc1Cl,-,25.9µM,-,-,-,-
CCOc1ccccc1NC(=O)c1c(NC(=O)C(C)Oc2ccc(Cl)cc2)sc2c1CCCCC2 (stereo not given),-,?,.,.,-,-
Cc1nonc1OCCn1c([N+](=O)[O-])cnc1C,-,-,-,-,-,-
COc1ccc(C(CNC(=O)c2cccc(NC(=O)c3cccs3)c2)N2CCCC2)cc1 (stereo not given),?,?,-,-,-,21µM
COc1cc2c(cc1OC)CN(C(=O)c1ccc(OC)c(S(=O)(=O)N3CCOCC3)c1)CC2,-,-,-,-,-,-
Cc1cnc(C(=O)N2CCCC(C(=O)c3cccc(OC(C)C)c3)C2)cn1 (stereo not given),?,-,-,-,-,-
CC(=O)c1ccc(N2CCN(S(=O)(=O)c3ccc4c(c3)C(Cl)(Cl)C(=O)N4)CC2)cc1,.,.,.,.,-,-
Cc1cc(C)cc(NC(=O)CCc2c(C)nc3c4cccnc4nn3c2C)c1,-,18µM,.,.,-,-
O=C(NCCc1ccccc1)C1CCCN(c2ncnc3c2nc2n3CCCCC2)C1 (stereo not given),?,?,-,-,?,-
COc1cccc(-c2nc(CSCC(=O)N3CCc4ccccc43)c(C)o2)c1,-,-,-,-,?,10µM
CCOC(=O)c1sc(NC(=O)C2CCC2)cc1C,-,20.6µM,-,-,-,-
O=c1c2c3c(sc2nc2n1CCCCC2)CCCC3,23µM,-,-,-,-,-
CC1CN(c2nc3ccccc3nc2SCC(=O)Nc2cccc(C(F)(F)F)c2)CC(C)O1 (stereo not given),15µM,26µM,?,-,23µM,-
CN(CC(=O)Nc1c(Cl)cccc1Cl)C(=O)c1ccccc1-c1nc2ccccc2s1,-,?,-,-,-,8.2µM
Cn1nccc1C(=O)NC1CCCc2c1cnn2-c1ccc(C(C)(C)C)cc1 (stereo not given),2.9µM,2.9µM,1.3µM,1.3µM,?,?
Cc1ccc(S(=O)(=O)Nc2ccc(Cl)cn2)cc1C,-,-,-,-,-,-
Cc1cc(N2CCOCC2)ccc1/C=C1\SC(=O)N(C(C)C)C1=O,?,?,-,-,-,-
O=c1[nH]cnc2c1sc1nc(C(F)F)cc(-c3ccccc3)c12,-,-,-,-,?,12µM
O=C(Nc1nc(-c2cccs2)cs1)c1ccc(S(=O)(=O)N2CCCC2)cc1,?,?,?,?,16.4µM,?
CN(C)CCN1CCN(C2CN(Cc3cn(Cc4ccc(F)cc4)nn3)S(=O)(=O)C2)CC1 (stereo not given),-,-,-,-,-,-
O=[N+]([O-])c1ccc(C[n+]2cc(-c3ccc(Cl)c(Cl)c3)n3c2CCCCC3)cc1,?,5.8µM,-,-,-,-
CCN(CCCNC(=O)CCn1c(=O)[nH]c2ccccc2c1=O)c1cccc(C)c1,-,-,-,-,-,-
O=C(Nc1ccc2nn(-c3ccc(F)cc3)nc2c1)c1cccc2c(Cl)cccc12,10µM,21µM,.,.,-,-
COc1ccc(SC[C@H](C)CN2CC[C@H](NC(=O)OCc3ccccc3)CCC2=O)cc1,?,23.1µM,-,-,14.6µM!,11.6µM!
O=C(c1ccco1)N1CCN(C(=O)c2cnn3c(C(F)(F)F)cc(-c4cccs4)nc23)CC1,-,?,-,-,-,-
SMILES,DT40 TDP1 CPT,DT40 TDP1 no CPT,HT1080-NT tox,HT1080 IDH1KD tx,KB-3-1 tox,KB-V1 cytotox
CC1=C2CCCC[C@@]23C2C(=O)N(C)C(=O)[C@@H]2ON3OC1 (stereo not given in full),-,-,-,-,-,-
Cc1n[nH]c(C)c1S(=O)(=O)N(CC(=O)Nc1ccc2c(c1)OCCO2)c1ccc(C(C)C)cc1,-,?,-,-,-,-
COc1ccc2nc(C)cc(Nc3ccc(N4CCN(C)CC4)cc3)c2c1,4.6µM,3.3µM,?,?,-,?
Cc1ccc2c(c1)nnn2C1CCN(S(=O)(=O)c2ccc(C(=O)NC3CCCC3)cc2)CC1,?,?,-,-,-,?
O=C(Nc1cccc(-c2cccc(Cl)c2)c1)C1CCN(Cc2ccon2)CC1,13µM,29µM,?,?,?,-
CCOc1ccc(NC(=O)N2CCC(CN3CCCCCC3)CC2)cc1,18µM,?,.,.,.,.
COc1ccc(C(C)(C)C)cc1NC(=O)c1ccc2ncsc2c1,?,?,-,-,-,-
Cc1ccc(-c2n[nH]c3c2C(c2cccs2)N(c2ccc(Cl)cc2)C3=O)cc1 (stereo not given),16µM,?,.,.,?,-
COCCN(Cc1cc2cc(C)ccc2nc1Cl)C(=O)Nc1ccccc1C,16.4µM,15.8µM,-,-,-,?
Cc1nn(-c2ccccc2)c(N)c1N=Nc1ccc(Cl)cc1,?,?,?,?,-,?
C(/Oc1ccccc1)=C1\Nn2c(nnc2-c2cc(-c3ccccc3)n[nH]2)S1,7.1µM,20µM,.,.,?,-
CCCCCCN1C[C@@H](n2cc(C3CC3)nn2)[C@H](O)C[C@@H]1c1ccc(OC)cc1,18µM,15µM,-,-,-,?
CC(C)Cn1c(SC(C)C(=O)NC2CC2)nnc1-c1ccccc1F (stereo not given),-,-,-,-,-,?
COc1cccc(NC(=O)CN(C)C(=O)c2ccccc2-c2nc3ccccc3s2)c1,?,23.1µM,-,-,-,18.4µM
COc1ccc2cc(C(=O)C3CCCN(Cc4cnc(C)s4)C3)ccc2c1 (stereo not given),23µM,16µM,?,-,?,9.2µM
COc1ccc(/C=C2\SC(=S)N(CC(=O)OCC(=O)Nc3cc(Cl)cc(Cl)c3)C2=O)cc1,?,-,-,-,-,-
CCCC(=O)Nc1cccc(-c2nc3ncccc3o2)c1,-,-,.,.,-,-
O=C(Nc1cc(C(F)(F)F)cc(C(F)(F)F)c1)O[C@@H]1c2ccccc2[C@@H]2Cc3csc[n+]3[C@H]12,-,-,-,-,?,-
CCC1CCC(C(=O)NC(CCSC)C(=O)NCCc2ccc(S(N)(=O)=O)cc2)CC1 (stereo not given),-,-,-,-,-,?
O=c1[nH]c(=O)n(C2OC(CO)C(O)C2O)cc1N1CCOCC1 (stereo not given),-,-,-,-,-,-
CC(=O)c1ccc(-c2ccc3c4c(ccc3c2)OC(CNC(=O)C(C)N2CCOCC2)C4)s1 (stereo not given),?,7.3µM,.,.,.,.
CCOc1ccc(CCNC(=O)C2CCCN(c3ncnc4c3nc3n4CCCCC3)C2)cc1 (stereo not given),?,23.1µM,-,-,-,-
CC1=CC2C(C(C)C)CCC(C)(O)C2CC1 (stereo not given),-,-,.,.,.,.
Cc1cccc(NC(=O)CCCCCn2c(=O)[nH]c3ccsc3c2=O)c1,-,?,.,.,-,-
